B2AR arrestin: qHTS assay of beta-arrestin-biased ligands of beta2-adrenergic receptor; Beta-2 adrenergic receptor (Homo sapiens), P07550; beta-arrestin recruitment to beta2AR, cell-based reporter; Potency, µM (doses to about 46.1 µM), without a hit: at the top dose activation, most hits filed as activators; 330,000 compounds, 0.02% hits; AID 492947, 2010; active = well fitted activation curve with a large enough effect; inconclusive = small, poorly fitted or top-dose-only effect;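 note: potency is the fitted concentration of half-maximal effect; 0% = DMSO controls and full agonism = EC100 isoproterenol or metaproterenol; nearly all actives have a fitted effect of over 65% in size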
Target sequence (P07550 whole entry, looked up): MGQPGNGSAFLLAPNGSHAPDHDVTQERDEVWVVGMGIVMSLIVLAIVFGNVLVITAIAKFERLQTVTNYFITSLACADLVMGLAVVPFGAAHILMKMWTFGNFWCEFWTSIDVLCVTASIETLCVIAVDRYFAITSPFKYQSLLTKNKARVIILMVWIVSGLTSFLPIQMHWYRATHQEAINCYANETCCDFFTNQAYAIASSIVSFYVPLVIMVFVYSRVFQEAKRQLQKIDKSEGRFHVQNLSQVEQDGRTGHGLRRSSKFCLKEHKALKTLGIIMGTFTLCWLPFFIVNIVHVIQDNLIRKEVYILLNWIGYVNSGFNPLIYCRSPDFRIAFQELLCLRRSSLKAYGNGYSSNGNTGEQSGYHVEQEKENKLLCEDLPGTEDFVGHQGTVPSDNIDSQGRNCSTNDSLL
TSHR antag: Antagonists of the Thyroid Stimulating Hormone Receptor: HTS campaign. 330,000 compounds, 0.2% hits. AID 504810, 2011. TSHR-expressing cells, TSH-stimulated cAMP HTRF, 2 h; stronger effect = lower value. Thyrotropin receptor (Homo sapiens), P16473. activity change, negative = inhibition, % at 11.5 µM;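 active = activity change below a set negative limit, meaning inhibition stronger than a set level, cut at about -70% in these data; inconclusive = activity change between two set negative limits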; note: % is set by controls: 0 for no effect and ±100 for the full control effect
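Competitive HTRF cAMP read-out (cryptate anti-cAMP antibody, cAMP-d2; 30 min, room temperature) in freshly harvested TSHR cells. Compounds added before TSH at EC80 (4nM final), followed by 2 hours' incubation at 37 deg C.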
DRD3 antagonist: qHTS of D3 Dopamine Receptor Antagonist: qHTS. D(3) dopamine receptor (Homo sapiens), P35462. D3R cells, DiscoveRx beta-arrestin luminescence, antagonist mode; stronger effect = lower value. max response, negative = inhibition, %. 360,000 compounds, 2.5% hits. AID 652054, 2013; in the data active = max response below about -50%; inconclusive = no clear call, values can overlap the other calls; note: % is set by controls: 0 for no effect and ±100 for the full control effect
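Cells expressing the human receptor were seeded at 1500 cells/well, incubated overnight at 37 degrees C in 5% CO2, then exposed to library compounds with dopamine controls for 90 minutes at 37 degrees C before luminescent detection.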
D3 ag: qHTS of D3 Dopamine Receptor Agonist: qHTS. D(3) dopamine receptor (Homo sapiens), P35462. D3R DiscoveRx beta-arrestin cells, luminescence, 90 min. max activation, %. 410,000 compounds, 0.58% hits. AID 652048, 2013; in the data active = max activation above about 30%; note: 0% is about no effect
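Agonist-mode cell screen: cells plated at 1500/well and incubated overnight at 37 °C, then exposed to library compounds for 90 min at 37 °C. Detection reagent was added for 30–60 min at room temperature, and luminescence was read.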
* marks the source's active call; other numbers are inactive results; ? = inconclusive; nt = no result given. The list is not random: actives were taken first. Their share in the collection is about 2.9%.

SMILES	B2AR arrestin	TSHR antag	DRD3 antagonist	D3 ag
CCC(C)(CC(=O)O)CC(=O)Nc1cc(C(F)(F)F)cc(C(F)(F)F)c1 (stereo not given)	0.3%	-1.9	17.3	31.5*
CCCCCCCCN1[C@@H](CC(=O)OC)c2cc(F)ccc2S1(=O)=O	nt	nt	16.3	1.5
COc1ccc(CCNC(=O)CCc2c(C)nc3c(c(C)nn3-c3ccccc3)c2C)c(OC)c1	nt	nt	nt	-2.5
Brc1ccccc1OCCCN1CCCC1	-0.6%	24.3	?	-18.9
CCc1ccc(NC(=O)c2cnc3sc(N4CCCC4)nn3c2=O)cc1	nt	nt	nt	18.3
CC(=O)c1ccc(NC(=O)c2nc(-c3ccccc3)n(-c3ccccc3Cl)n2)cc1	nt	nt	nt	5.3
Cc1ccc(CN2CCN(Cc3ccc(C)s3)CC2CCO)cc1 (stereo not given)	-0.5%	5.0	-95.7*	-19.0
Cc1ccc(N=Cc2cc3c(cc2[N+](=O)[O-])OCO3)cc1[N+](=O)[O-]	nt	nt	-8.0	0.4
C#CCSc1nc(Cc2ccc(Cl)cc2)nc2ccccc12	-0.8%	4.7	19.1	48.0*
CN(C)CCSc1nc(O)c(-c2ccccc2)c(=O)n1-c1ccccc1	-0.1%	11.2	0.6	-1.6
O=C1[C@H]2CCCC[C@H]2C(=O)N1CCCCN1CCN(c2nsc3ccccc23)CC1	nt	nt	-116.0*	-57.4
CC(=O)OC1CCC2(C)C(CCC3C4CC=C(C(C)=O)C4(C)OC(=O)CC32)C1 (stereo not given)	nt	nt	-93.5*	-13.7
COc1ccc(Cl)cc1-c1cc(C(=O)NCc2ccccc2)[nH]n1	nt	nt	-59.0*	-22.7
CC(=O)c1cccc(CN2CCN(Cc3ccc(F)cc3)C(CCO)C2)c1 (stereo not given)	-0.5%	2.1	?	-3.9
O=C(CCN1C(=O)c2cccc3cccc(c23)C1=O)NCc1ccco1	-0.1%	3.2	-12.6	34.4*
CCOc1ccc2nc(NS(=O)(=O)c3ccc(NC(C)=O)cc3)sc2c1	-0.2%	21.5	-57.2*	2.2
COC(=O)c1c(NC(=O)c2c(OC)cccc2OC)sc2c1CCCC2	nt	nt	nt	6.6
Cc1cccc(CNC(=O)c2cnc3sc(N4CCOCC4)nn3c2=O)c1	nt	nt	nt	-13.0
CS(=O)(=O)Nc1cccc(NC(=O)c2cccc3c(-c4ccc(F)c(F)c4)coc23)c1	nt	nt	8.3	3.2
COc1cc(F)cc(C2=CC(=O)C[C@H](c3ccc(F)cc3)C2)c1	0.4%	-30.0	-78.7*	-16.0
Cc1cccc(NC(=O)C2CCN(S(=O)(=O)c3ccc4c(c3)OCCO4)CC2)n1	-0.1%	-13.2	-53.6*	-4.8
CC[C@@]1(C(=O)OC)N[C@H](CN(C)S(=O)(=O)c2ccccc2)[C@@H]2C(=O)N(C)C(=O)[C@@H]21	-0.5%	-12.0	12.3	34.1*
COc1cc(C(c2sc3nc(C)nn3c2O)N2CCC3(CC2)OCCO3)cc(OC)c1OC (stereo not given)	0.4%	1.3	-50.7*	1.6
C=CCc1ccc(OCC(O)CN2CCN(Cc3ccc(Cl)cc3)CC2)c(OC)c1 (stereo not given)	-0.3%	11.7	-73.4*	-6.2
COc1ccc(C(CNC(=O)c2ccc(S(=O)(=O)N(C)C)cc2)N2CCCC2)cc1 (stereo not given)	0.3%	19.6	-7.7	-12.4
SMILES	B2AR arrestin	TSHR antag	DRD3 antagonist	D3 ag
CCOc1ccc(NC(=O)CSc2ccc3nnc(-c4cccnc4)n3n2)cc1	-0.7%	10.6	-6.9	0.5
Oc1ccc(CCNc2ncnc3ccc(Cl)cc23)cc1	0.1%	?	51.2	51.7*
c1ccc(CN2CCN(C3CCCSc4ccccc43)CC2)cc1 (stereo not given)	nt	nt	-84.9*	-48.0
Oc1c(CN2CCCCC2)cc(Br)c2cccnc12	5.0%	11.6	-74.4*	-28.8
COc1cccc(C(c2nnnn2-c2c(C)cccc2C)N2CCN(C/C=C/c3ccccc3)CC2)c1OC (stereo not given)	nt	nt	-121.3*	-23.7
COc1ccc(S(=O)(=O)N2CCC(n3c(C)nc4cccnc43)CC2)cc1Cl	nt	nt	nt	-9.4
Cc1ccc(SC(=O)c2c(C)noc2-c2cc(C)on2)cc1	0.1%	-2.4	-92.2*	-8.0
O=S(=O)(c1ccccc1)N1CCN(CC2CC3C=CC2C3)CC1 (stereo not given)	-0.3%	2.6	13.5	0.2
CC(=O)O[C@H]1CC[C@@]2(C)C(CCC3C2CC[C@]2(C)OC(=O)CCC32)C1 (stereo not given in full)	-0.7%	-7.9	15.9	1.8
O=C(C1CCN(S(=O)(=O)c2ccc(Br)s2)CC1)N1CCN(c2cccc(C(F)(F)F)c2)CC1	nt	nt	nt	-1.2
CCOC(=O)Cc1csc(NC(=S)NC(=O)CC(C)C)n1	-1.0%	0.4	-10.8	0.3
CCC(=O)Nc1nnc(S(=O)(=O)N(C)Cc2ccc(Cl)cc2)s1	nt	nt	nt	6.9
COC(=O)CN(c1ccc(C)cc1)S(=O)(=O)c1ccc2c(c1)n(C)c(=O)c(=O)n2C	0.6%	-95.6*	14.3	2.9
Fc1cccc(CN2CCN3CCCC3C2C2CCCCC2)c1 (stereo not given)	-0.4%	-5.7	?	-26.4
CC(=O)Oc1c(Cl)cc(Cl)cc1/C=C/c1ccc2ccccc2n1	-0.2%	-2.9	38.7	39.3*
Cc1occc1C(=O)NNC(=S)Nc1cccc([N+](=O)[O-])c1	-0.8%	9.1	-108.9*	-6.7
Cc1ccc(C(=O)c2oc3ccccc3c2NC(=O)COc2ccc(C(C)(C)C)cc2)cc1	nt	nt	nt	8.4
Cc1ccc(-c2noc(CCC(=O)NCCN3CCc4ccccc4C3)n2)cc1	-0.4%	-5.6	-76.0*	-14.9
COc1cccc(C(O)c2nc(-c3ccccc3C)cs2)c1 (stereo not given)	nt	nt	-8.1	4.9
CCOC(=O)C1=CCN(S(=O)(=O)c2ccc(C)cc2)C1c1ccccc1 (stereo not given)	nt	nt	-9.8	-1.2
CC(C)C[C@H]1CNC(=S)N1CC1CCN(CCCC2CCCCC2)CC1	nt	nt	-100.7*	-45.8
CSc1ccc(CNc2nnnn2C)cc1	-0.1%	1.8	-3.4	45.7*
CC(C)(C)c1cc(NC(=O)c2ccc(OC3CCCC3)cc2)no1	0.0%	-21.2	9.3	34.7*
S=c1[nH]nc(-c2cccs2)n1/N=C/c1cn(-c2ccccc2)nc1-c1cccs1	-0.5%	-6.3	14.2	30.4*
Cc1cc(N/N=C/c2ccc(O)cc2)c2cccc(C)c2n1	-1.6%	-0.2	-72.4*	-8.0
COc1ccc(C(=O)NC2CCN(S(=O)(=O)Cc3ccccc3)CC2)c(OC)c1	-0.2%	0.4	-12.1	8.5
O=C(NC1CCN(Cc2ccccc2)CC1)c1cccc(OC(F)F)c1	-0.9%	-2.6	-54.9*	-8.7
O=C1NC[C@H](Cc2ccccc2)N(CC2CCN(CCc3ccccc3)CC2)C1=O	nt	nt	-19.4	-37.5

Screening results (PubChem BioAssay)
